# Measurements from PubChem BioAssay (NCI).
# About 83,000 compounds went through this panel and 20% of them were active in at least one assay; those are over-represented in the sample as a whole.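 Values shown are percent growth following 48 h exposure of cells in 96-well plates to a single concentration of compound; below 10 was considered active.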 Unmarked numbers belong to inactive results. Activity calls are given as the source filed them.
# Legend:
# Assay in all cases: NCI-60 one-dose screen, 48 h (100 = growth as untreated, 0 = no growth, -100 = all killed)
# NCI-H23 lung = details: 10 µM unless noted
# NCI-H460 lung = details: 10 µM unless noted
# 786-0 renal = details: 10 µM unless noted
# DU-145 prostate = details: 10 µM unless noted
# MDA-MB-231 breast = details: 10 µM unless noted
# SF-268 CNS = details: 10 µM unless noted
# SF-539 CNS = details: 10 µM unless noted
# UACC-257 melanoma = details: 10 µM unless noted
# HCT-15 colon = details: 10 µM
# PC-3 prostate = details: 10 µM unless noted
# SK-MEL-5 melanoma = details: 10 µM unless noted
# LOX IMVI melanoma = details: 10 µM unless noted
# SK-MEL-28 melanoma = details: 10 µM unless noted
# SN12C renal = details: 10 µM unless noted
# NCI/ADR-RES ovarian = details: 10 µM unless noted
# SW-620 colon = details: 10 µM unless noted
# MCF7 breast = details: 10 µM unless noted
# HCT-116 colon = details: 10 µM unless noted
# HCC-2998 colon = details: 10 µM unless noted
# KM12 colon = details: 10 µM unless noted
Structure (SMILES),growth (NCI-H23 lung) [%],growth (NCI-H460 lung),growth (786-0 renal) [%],growth (DU-145 prostate),growth (MDA-MB-231 breast),growth (SF-268 CNS) [%],growth (SF-539 CNS),growth (UACC-257 melanoma) [%],growth (HCT-15 colon),growth (PC-3 prostate) [%],growth (SK-MEL-5 melanoma),growth (LOX IMVI melanoma) [%],growth (SK-MEL-28 melanoma) [%],growth (SN12C renal) [%],growth (NCI/ADR-RES ovarian),growth (SW-620 colon) [%],growth (MCF7 breast) [%],growth (HCT-116 colon),growth (HCC-2998 colon),growth (KM12 colon)
CC1(C)N=C(N)N=C(N)N1c1ccc(OCCCCNC(=O)c2ccc(S(=O)(=O)F)cc2)c(Cl)c1,68.1,19.8%,40.9,55%,105%,40.7,64.9%,54.7,94.9%,23.4,51.4%,25.7,96,44.7,109%,35.1,34.7,25.6%,83.1%,66.5%
CC12CCC(=O)C=C1C(O)CC1C2CCC2(C)C(O)CCC12 (configuration not stated),100,102%,115,102%,114%,98,98.7%,95,106%,95,98.6%,97.2,115,105,108%,109,97.1,99%,101%,98.8%
C[CH2][Pb]([CH2]C)([CH2]C)[O]C(=O)c1ccc(N)cc1,51.2,69.5%,80.2,68%,88.7%,72.9,87.4%,,66.1%,57.5,39%,68.5,58.8,77.2,59.7%,28.7,56.1,57.7%,67.5%,59.4%
O=[N+]([O-])c1ccc(F)c([N+](=O)[O-])c1F,111,106%,,115%,113%,103,105%,103,116%,89.3,103%,102,116,103,109%,88.2,102,,105%,94.1%
COc1ccc(-c2ccc(OC)c(OC)c2OC)cc1,46.1,12%,21.3,13.8%,43.8%,51.5,3.98% (active),43.2,27.1%,18.3,15.3%,16.5,49.6,42.3,-20% (active),11.6,19.3,15.3%,23.7%,29.2%
N#CC1c2ccccc2C=CN1C(=O)c1ccc(N(CCCl)CCCl)cc1 (configuration not stated),89.3,111%,107,111%,92.9%,95.9,101%,81.5,81.4%,81.1,84%,90.4,94.6,75.5,83.4%,105,83.5,104%,101%,98%
CC(C)CCC[C@@H](C)[C@H]1CC[C@H]2[C@@H]3CC=C4C[C@@H](OC(=O)Cc5ccc(N(CCCl)CCCl)cc5)CC[C@]4(C)[C@H]3CC[C@]12C,107,97.8%,96.7,116%,101%,108,94.1%,103,108%,99.5,95.8%,104,111,99.9,102%,109,99,103%,-5.75% (active),109%
CC[C@H](C)[C@H](NC(=O)Nc1ccccc1)C(=O)N(C)[C@H](C[C@@H](OC(C)=O)c1nc(C(=O)N[C@@H](Cc2ccccc2)C[C@H](C)C(=O)OC)cs1)C(C)C,23.6,1.7% (active),18.1,-3.41% (active),-4.27% (active),18.8,-26.3% (active),60.6,9.43% (active),21.6,-70.3% (active),23.9,52.1,46.6,59.1%,17,12.4,6.85% (active),18.7%,4.31% (active)
